Screening data as filed in PubChem BioAssay.
Shown are actives, neighbours in structure and some others; about 2.3% of the full set was active somewhere.
FUS yeast rescue = rescues growth of FUS-expressing yeast; S. cerevisiae FUS-expressing, growth rescue, OD600, 24 h; Potency, µM (top dose mostly 76.6 µM), hits mostly activators; 390,000 compounds, 0.24% hits;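 also: potency is read from the fitted curve at half-maximal effect; plate controls were DMSO vehicle for no effect and reference control for full effect; nearly all actives have a fitted effect of over 55% in size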
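Compound concentration series was pinned onto galactose-induced FUS-expressing yeast seeded at OD 0.005. Plates sat 24hr at 30C; absorbance at 600 nm gave growth. DMSO served as background control.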
TRPV1 PAM = enhances activation of the human vanilloid receptor TRPV1; Q8NER1; 320,000 compounds, 0.02% hits; potentiation, % at 8.33 µM; TRPV1-expressing cells, Fluo-8 calcium influx, capsaicin EC20 potentiation; in the data active = potentiation above about 80%; inconclusive = between about 30% and that limit; also: 0% is about no effect
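TRPV1-expressing cells were cultured overnight at 35.5C and loaded with Fluo-8 calcium dye for 40 to 90 min at room temperature. After a 10 s baseline, compound was added and calcium influx was read kinetically for 3 min (ex 480/em 520 nm).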
TRPV1 ag = agonists of human vanilloid receptor 1 (TRPV1). TRPV1-expressing cells, Fluo-8 calcium influx, agonist mode. activation, % at 8.33 µM. 320,000 compounds, 0.19% hits; in the data active = activation above about 80%; inconclusive = between about 30% and that limit; also: 0% is about no effect
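Cells expressing TRPV1 were dye-loaded with Fluo-8 and read kinetically: 10 s baseline, 3 min after compound (agonist portion), then 2 min after EC20 capsaicin (allosteric enhancer portion). Calcium-bound dye fluorescence at 480/520 nm.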
Giardia killer = kills Giardia lamblia; Giardia lamblia trophozoite viability; 340,000 compounds, 0.15% hits; activity change, % at 7.66 µM, hits read low; AID 540267; in the data active = activity change below about -80%; inconclusive = between about -30% and that limit;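 also: parasites exposed to compound for two days anaerobically before the ATP read; % is scaled to controls: 0 for no effect and ±100 for the full control effect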
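Giardia lamblia trophozoites (100 cells/well) were incubated with compounds for 48 h at 37 deg C under anaerobic conditions. Viability was read as ATP content by one-step luminescence after 15-30 min at room temperature.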
ELG1 repair inh = ELG1-dependent DNA repair inhibition; HEK293T ELG1-luciferase reporter, luminescence, 16 h; DNA damage induced by 5-fluorouridine; Potency, µM (titrated, usually from 46.1 µM), for the others: at the highest dose activity change, negative = inhibition, most hits filed as inhibitors; 330,000 compounds, 2.3% hits; AID 504467; also: potency is read from the fitted curve at half-maximal effect; % is scaled to controls: 0 for no effect and ±100 for the full control effect; nearly all actives have a fitted effect of over 55% in size
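Step one: seed 2,000 cells per well. Step two: pin-transfer compound or DMSO alongside 5-fluorouridine. Step three: incubate 16 hr, 37 °C, 5% CO2. Step four: add ONE-Glo, wait 30 min, read luminescence.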
An asterisk follows results filed as active; i = inactive; ? = inconclusive; / = not tested or not shown. Unless noted, calls follow the shape of the dose curve; as a rule, active = well fitted curve in the direction sought with a large enough effect; inconclusive = small, poorly fitted or top-dose-only effect, or another doubt; inactive = no such curve, though single readings can be large; an effect the other way counts as inactive or inconclusive.

SMILES	FUS yeast rescue	TRPV1 PAM	TRPV1 ag	Giardia killer	ELG1 repair inh
Cc1nnsc1C(=O)NC1CCCc2c1cnn2-c1ccc(C(C)(C)C)cc1 (configuration not stated)	?	3	85*	9	2%
CCCN(CCC)CCCNC(=O)C1CCN(S(=O)(=O)CC)CC1	i	/	/	/	/
CCOC(=O)c1c(NC(=O)COc2cccc3c2CCN(C)C3=O)sc2c1CCC2	i	-3	13	7	18µM*
COc1ccc(C(=O)/C=C/c2ccc(O)cc2)c(O)c1CC=C(C)C	?	-11	24	-5	-6%
CCN1CCCC1CN(Cc1cc2cc(C)cc(C)c2[nH]c1=O)C(=O)Nc1ccccc1OC (configuration not stated)	32µM*	11	-2	-3	?
CCN(CC(=O)Nc1sc2c(c1C#N)CCC(C)C2)CC(=O)NC1CCS(=O)(=O)C1 (configuration not stated)	i	-29	11	15	18µM*
O=C(N/N=C/c1ccccn1)c1ccc(N/N=C/c2ccccn2)cc1	i	-16	1	-8	?
C[C@@H]1C[C@H](Nc2ccccc2)c2ccccc2N1C(=O)c1cccnc1	i	-10	10	-20	?
CCS(=O)(=O)CCn1c([N+](=O)[O-])cnc1C	i	4	-1	-86*	-2%
CC(=O)Nc1cc(-c2cccc(C(=O)NCCN(C)C)c2)cn2c(-c3cccc(C(F)(F)F)c3)cnc12	i	/	/	/	/
Cc1sc2nc(C3CC3)nc(N3CCN(C(=O)c4ccc(Cl)cc4)CC3)c2c1C	i	-15	16	3	23µM*
CC(C)(C)c1ccc(OCC(=O)Nc2ccc(C(=O)OC3CCCCC3)cc2)cc1	i	/	/	/	/
O=[N+]([O-])c1cccc(/C=C/c2nc[nH]c2[N+](=O)[O-])c1	i	3	1	-81*	18%
Cn1c(=O)c2c(nc(CN3CCN(Cc4ccccc4)CC3)n2Cc2ccc(Cl)cc2)n(C)c1=O	i	1	2	8	21µM*
CCC(=O)N1CCc2cc(Br)cc(S(=O)(=O)N3CCC(C(=O)Nc4ccccc4F)CC3)c21	i	/	/	/	/
COc1ccc(Cn2c(O)c(C=Nc3ccc(OC)cc3)c3ccccc3c2=O)cc1	/	23	2	-10	-20%
CC(C)(C)NC(=O)CSc1nsc(SCC(=O)NC(C)(C)C)c1C#N	i	12	2	-1	9.2µM*
COc1ccccc1/C=C/c1nc(C#N)c(N2CCCCCC2)o1	i	/	/	/	/
COc1ccc2cc(CN(Cc3ccco3)C(=S)NCC3CCCO3)c(=O)[nH]c2c1 (configuration not stated)	i	-11	29	12	23µM*
NC(=O)Cc1nc(-c2ccc([N+](=O)[O-])cc2)cs1	i	23	6	15	18µM*
Cc1ccc(C)c(N2CCN(C(=O)CCCn3c(=S)[nH]c4cc5c(cc4c3=O)OCO5)CC2)c1	?	-4	20	18	9.2µM*
COc1cccc(C(=O)CSc2nnc(-c3cc(OC)c(OC)c(OC)c3)o2)c1	i	-6	24	-1	21µM*
O=C(NC(Cc1ccccc1)C(=O)N1CCN(c2ccc(F)cc2)CC1)c1ccccc1 (configuration not stated)	i	/	/	/	/
C=CCc1cccc2cc(C(=O)NNC(=O)c3ccncc3)c(=O)oc12	i	-10	81*	16	2%
O=C(C(=O)N1CCC(Cc2ccccc2)CC1)c1cccc(Br)c1	i	/	/	/	/
SMILES	FUS yeast rescue	TRPV1 PAM	TRPV1 ag	Giardia killer	ELG1 repair inh
CCS(=O)(=O)c1nnnn1-c1ccccc1S(C)(=O)=O	i	2	0	8	15µM*
Cc1nn(-c2cccc(C(F)(F)F)c2)c(Cl)c1/C=N/Nc1cccc(C(=O)O)c1	i	5	-1	-2	?
O=c1c([N+](=O)[O-])cc(C(F)(F)F)cn1Cc1c(Cl)cccc1Cl	/	/	/	-91*	-6%
CCOC(=O)c1c(C)[nH]c(C(=O)CN2C(=O)NC(C)(c3ccc4ccccc4c3)C2=O)c1C (configuration not stated)	i	17	-1	1	16µM*
Cn1c(=O)c2c(nc(NCc3ccc4c(c3)OCO4)n2Cc2ccc(F)cc2)n(C)c1=O	i	-6	-9	-7	?
COc1ccc(-n2c(=O)[nH]c3cc(C(=O)NCCc4ccccc4)ccc3c2=O)cc1OC	i	3	-2	0	21µM*
CCOC(=O)c1cc(-c2ccccc2)n(CC(=O)Nc2ccc(OC)cc2OC)c1C	i	/	/	/	/
CCC(C)NC(=O)C1CCC(CNS(=O)(=O)c2ccc(Cl)cc2)CC1 (configuration not stated)	i	/	/	/	/
Cc1cc(C(F)F)n2nc(C(=O)Nc3sc4c(c3C(N)=O)CCC4)nc2n1	?	-15	-5	8	?
Cn1nc(C(C)(C)C)cc1C(=O)NNC(=O)c1cccc(Cl)c1	i	-4	7	1	7.3µM*
CCCn1nc([N+](=O)[O-])c(C(C#N)c2nc3ccccc3s2)c(Cl)c1=O (configuration not stated)	i	6	1	?	18µM*
C[C@@H](NC(=O)[C@@H]1CCCN1C(=O)[C@@H]1CCCN1C(=O)OC(C)(C)C)c1ccccc1	i	/	/	/	/
CCSc1ccc(-c2nn(-c3ccccc3)cc2/C=C(/C#N)C(=O)NC)cc1	i	-3	?	3	16%
O=C(CN1CCN(c2cccc(C(F)(F)F)c2)CC1)Nc1ccc2c(c1)OCCCO2	i	/	/	/	/
CCOC(=O)C1CCN(C(c2ccc(C)cc2)c2c(O)cc(C)n(CCOC)c2=O)CC1 (configuration not stated)	i	/	/	/	/
COc1ccc(Nc2ccncc2[N+](=O)[O-])cc1	i	-7	10	-23	5.8µM*
COc1cc(/C=C/C(=O)OCC(=O)Nc2ccc(NC(C)=O)cc2)cc(S(=O)(=O)N2CCc3ccccc32)c1OC	?	1	1	-7	21µM*
CCOc1ccccc1C1NC(c2ccc3c(c2)OCO3)=CC(c2ccccc2O)N1 (configuration not stated)	/	/	/	8	/
COc1cc(OC)c(NC(=O)c2nn(-c3ccc(C)cc3)c(=O)c3c2c2ccccc2n3C)cc1Cl	i	/	/	/	/
CN(c1nnc(NC(=O)Nc2ccc(Br)cc2)s1)C1CCCCC1	i	/	/	/	/
COc1cccc(-n2c(-c3ccccc3F)nc3c(cnn3-c3ccc(C)cc3)c2=O)c1	16µM*	/	/	/	/
O=C(N/N=C/c1ccc([N+](=O)[O-])o1)c1cn(-c2ccccc2)nc1-c1ccccc1	i	8	-1	-95*	?
CCN(CC)S(=O)(=O)c1ccc(N2CCOCC2)c(NC(=O)c2sccc2C)c1	i	/	/	-13	18µM*
CN1CCN(C(c2ccc(Br)cc2)c2cc(Cl)c3cccnc3c2O)CC1 (configuration not stated)	i	4	1	-4	?
Cc1ccc(CNC(=O)CN2C(=O)CSc3ccc(S(=O)(=O)N(C)C)cc32)cc1	i	/	/	/	/
CC(C)(C)OC(=O)N1CCN(C(=O)c2[nH]cnc2C(=O)Nc2ccc(Cl)cc2)CC1	i	/	/	-3	21µM*
